# PubChem BioAssay (Tox21)
# Values joined by “and” are separate entries in the source; they are usually repeats but may differ in a detail not shown here. Identical values can stand only once. A structure can be active in one record and inactive in another. Active and inactive are the calls of the source. A call without a number means that no potency is given here. Unless noted, calls follow the shape of the full dose curve.
# Assays:
# [1] = qHTS assay to identify small molecule antagonists of the thyroid receptor (TR) signaling pathway (AID 743065; active = well fitted curve in the direction sought with a large enough effect in the repeat runs; inconclusive = weak or mixed curves; inactive = no such curve, though single readings can be large; an effect the other way counts as inactive or inconclusive; also: nearly all actives have a fitted effect of over 55% in size; also: potency is read from the fitted curve at half-maximal effect)
# Procedure, shortened: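 Antagonism measured as loss of luciferase signal in GH3 cells stably carrying a TRE-luciferase reporter, co-treated with compound and T3 (1 nM final) for 23.5 h at 37 C. Viability was read in the same well by CellTiter-Fluor.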
# [2] = system: thyroid hormone receptor (rat, GH3 cells); assay: qHTS assay to identify small molecule agonists of the thyroid receptor (TR) signaling pathway (AID 743066)
# [3] = target: Estrogen receptor (Homo sapiens) (UniProt P03372); assay: qHTS assay to identify small molecule antagonists of the estrogen receptor alpha (ER-alpha) signaling pathway (AID 743069; active = well fitted curve in the direction sought with a large enough effect in the signal ratio in the repeat runs, not every such curve was filed as active; inconclusive = weak or mixed curves, or effect the other way; inactive = no such curve, though single readings can be large or run the other way; the % refers to the signal ratio; also: potency is read from the fitted curve at half-maximal effect)
# Sequence of Estrogen receptor (Homo sapiens) (P03372 whole entry, looked up): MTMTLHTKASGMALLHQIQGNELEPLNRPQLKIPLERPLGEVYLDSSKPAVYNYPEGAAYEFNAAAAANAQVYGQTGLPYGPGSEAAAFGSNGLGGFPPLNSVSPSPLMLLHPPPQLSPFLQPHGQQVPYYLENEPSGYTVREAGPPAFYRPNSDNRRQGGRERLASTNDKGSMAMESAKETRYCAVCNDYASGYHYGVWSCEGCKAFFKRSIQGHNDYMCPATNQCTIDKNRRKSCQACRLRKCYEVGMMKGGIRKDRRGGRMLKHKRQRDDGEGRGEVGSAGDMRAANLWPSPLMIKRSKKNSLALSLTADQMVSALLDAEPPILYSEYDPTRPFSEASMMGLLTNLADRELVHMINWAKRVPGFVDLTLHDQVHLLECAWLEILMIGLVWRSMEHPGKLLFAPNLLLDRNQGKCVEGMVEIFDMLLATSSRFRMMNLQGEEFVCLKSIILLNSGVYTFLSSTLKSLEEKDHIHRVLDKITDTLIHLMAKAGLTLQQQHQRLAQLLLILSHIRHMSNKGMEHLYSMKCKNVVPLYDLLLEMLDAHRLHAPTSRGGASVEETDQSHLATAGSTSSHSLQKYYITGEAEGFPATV
# Procedure, shortened: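 Fluorescence intensity from a beta-lactamase FRET substrate served as the read-out. Cells: HEK293 with stably integrated ER-alpha-UAS-bla reporter. Agonist 17beta-estradiol was co-added with compounds; incubation 18 hr at 37C, substrate 2 hr at room temperature.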
# [4] = qHTS assay to identify small molecule antagonists of the estrogen receptor alpha (ER-alpha) signaling pathway - cell viability counter screen (AID 743074); also: nearly all actives have a fitted effect of over 45% in size; also: potency is read from the fitted curve at half-maximal effect
# [5] = target: Estrogen receptor (Homo sapiens) (UniProt P03372); assay: qHTS assay to identify small molecule agonists of the estrogen receptor alpha (ER-alpha) signaling pathway (AID 743075); also: potency is read from the fitted curve at half-maximal effect
# [6] = qHTS assay to identify small molecule antagonists of the estrogen receptor alpha (ER-alpha) signaling pathway using the BG1 cell line (AID 743080);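 also: BG1 cells stimulated with 17beta-estradiol alongside compound; nearly all actives have a fitted effect of over 25% in size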; also: potency is read from the fitted curve at half-maximal effect
# Procedure, shortened: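 Readout is ONE-Glo luminescence, taken 30 min at room temperature after reagent addition, preceded by a CellTiter-Fluor viability read; BG1-Luc-4E2 cells had received compound and 17beta-estradiol for 21.5 h at 37 C.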
# [7] = qHTS assay to identify small molecule antagonists of the estrogen receptor alpha (ER-alpha) signaling pathway using the BG1 cell line - cell viability counter screen (AID 743081; active = well fitted curve in the direction sought with a large enough effect in the repeat runs; inconclusive = weak or mixed curves; inactive = no such curve, though single readings can be large; an effect the other way counts as inactive or inconclusive;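 also: compound given together with 17beta-estradiol as the ER stimulus; nearly all actives have a fitted effect of over 45% in size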; also: potency is read from the fitted curve at half-maximal effect)
# [8] = target: Aromatase (Homo sapiens) (UniProt P11511); assay: qHTS assay to identify aromatase inhibitors (AID 743083; active = well fitted curve in the direction sought with a large enough effect in the repeat runs; inconclusive = weak or mixed curves; inactive = no such curve, though single readings can be large; an effect the other way counts as inactive or inconclusive; also: nearly all actives have a fitted effect of over 55% in size; also: potency is read from the fitted curve at half-maximal effect)
# Sequence of Aromatase (Homo sapiens) (P11511 whole entry, looked up): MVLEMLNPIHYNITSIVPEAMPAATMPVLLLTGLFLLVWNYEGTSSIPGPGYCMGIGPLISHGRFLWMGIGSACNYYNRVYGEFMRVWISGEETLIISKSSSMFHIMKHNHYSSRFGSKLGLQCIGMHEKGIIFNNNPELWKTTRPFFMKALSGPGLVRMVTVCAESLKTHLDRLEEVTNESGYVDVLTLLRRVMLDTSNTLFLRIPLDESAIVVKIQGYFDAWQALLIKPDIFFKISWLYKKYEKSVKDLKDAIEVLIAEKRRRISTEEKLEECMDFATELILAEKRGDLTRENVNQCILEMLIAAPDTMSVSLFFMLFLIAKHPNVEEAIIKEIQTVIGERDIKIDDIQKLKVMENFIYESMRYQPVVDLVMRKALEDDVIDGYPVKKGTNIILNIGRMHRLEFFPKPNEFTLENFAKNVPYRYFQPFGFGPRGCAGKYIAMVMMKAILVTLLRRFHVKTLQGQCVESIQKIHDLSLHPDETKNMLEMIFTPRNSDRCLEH
# [9] = target: Estrogen receptor (Homo sapiens) (UniProt P03372); assay: qHTS assay to identify small molecule agonists of the estrogen receptor alpha (ER-alpha) signaling pathway using the BG1 cell line (AID 743079; active = well fitted curve in the direction sought with a large enough effect in the repeat runs; inconclusive = weak or mixed curves; inactive = no such curve, though single readings can be large; an effect the other way counts as inactive or inconclusive; also: nearly all actives have a fitted effect of over 20% in size; also: potency is read from the fitted curve at half-maximal effect); settings: BG1Luc4E2 cells, ERE-luciferase agonist, 22 h; activation: at 70.3 µM (top of the series)
Structure (SMILES),Potency [1],outcome [2],Potency [3],Potency [4],Potency [5],Potency [6],Potency [7],Potency [8],Potency [9],activation [9]
C1COC1,inactive,inactive,inactive,inactive,inactive,inactive,inactive,inactive,–,–
CC(CN(C)C)C(C)(O)Cc1ccc(Cl)cc1 (centres undefined),inactive,inactive,inactive,inactive,inactive,–,–,inactive,inactive,–
C=CC(=O)OCC1CC2CC1C1CCC(COC(=O)C=C)C21 (centres undefined),61.1 µM (active),inactive,–,–,–,–,inactive,inactive,–,–
CN(C)CCN1C(=O)c2ccccc2N(C)c2ccccc21,–,inactive,inactive,inactive,inactive,inactive,inactive,inactive,inactive,–
O=[N+]([O-])c1ccc(O/N=C/c2cc(Br)c(O)c(Br)c2)c([N+](=O)[O-])c1,9.64 µM (active),inactive,–,–,–,–,–,inactive,–,–
NNC(=O)CP(=O)(c1ccccc1)c1ccccc1,inactive,inactive,–,inactive,–,–,inactive,–,–,–
CCOC(=O)c1ccc(C#Cc2ccc3c(c2)C(C)(C)CCS3)nc1,inactive,inactive,–,inactive,–,–,inactive,–,–,–
CN1C(=O)c2ccccc2C1=O,inactive,inactive,–,–,–,–,–,inactive,–,–
O=C=Nc1ccc(Cl)c(Cl)c1,inactive,inactive,–,inactive,inactive,inactive,inactive,inactive,inactive,–
Brc1cc(Br)c(Oc2cc(Br)c(Br)cc2Br)cc1Br,–,inactive,inactive,inactive,inactive,inactive,inactive,–,inactive,–
CC(=O)Nc1cc(S(=O)(=O)O)cc2cc(S(=O)(=O)O)c(N=Nc3ccccc3)c(O)c12,inactive,inactive,inactive,inactive,inactive,–,8.63 µM (active),inactive,–,–
CC(C)C[C@H](NC(=O)[C@H](CCc1ccccc1)NC(=O)CN1CCOCC1)C(=O)N[C@@H](Cc1ccccc1)C(=O)N[C@@H](CC(C)C)C(=O)[C@@]1(C)CO1,0.0298 µM (active),–,601 nM [inconclusive] (active),–,–,188 nM (active),inactive,33.5 nM (active),–,–
CCCCCC#CC(=O)OC,–,inactive,inactive,inactive,inactive,inactive,inactive,inactive,inactive,–
O=C1c2ccccc2C(=O)C1c1nc2ccccc2c(Br)c1O,inactive,inactive,–,inactive,inactive,–,inactive,inactive,inactive,–
CC1=C(Br)C(=O)C(Br)=C/C1=C(/c1ccccc1S(=O)(=O)O)c1cc(Br)c(O)c(Br)c1C,18.6 µM (active),inactive,–,–,–,–,37 µM (active),18600 nM (active),–,–
O=C1c2ccccc2C(=O)C1(O)O,–,inactive,inactive,inactive,inactive,inactive,inactive,–,inactive,–
CC(C)COCC(CN(Cc1ccccc1)c1ccccc1)N1CCCC1 (centres undefined),10.6 µM (active),–,–,inactive,inactive,–,inactive,–,inactive,–
CN1CCCN=C1COC(=O)C(O)(c1ccccc1)C1CCCCC1 (centres undefined),–,inactive,inactive,–,inactive,–,inactive,inactive,inactive,–
OC(CCN1CCCC1)(c1ccccc1)C1CCCCC1 (centres undefined),–,inactive,–,inactive,–,–,inactive,inactive,–,–
C[C@]12CC[C@@H]3c4ccc(O)cc4CC[C@H]3[C@@H]1CC[C@@H]2OC(=O)CCC1CCCC1,–,inactive,–,inactive,1.2 nM [inconclusive] (active) and 0.5 nM [inconclusive] (active),inactive,inactive,inactive and 61.1 µM (active),–,60.2% (active) and 48.5% (active) and 30.3% (active)
C/C=C(/C(=C/C)c1ccc(O)cc1)c1ccc(O)cc1,–,inactive,–,inactive,0.6 nM [inconclusive] (active),inactive,inactive,inactive,0.3 nM (active),–
C=Cc1ccc(S(=O)(=O)O)cc1,–,inactive,inactive,inactive,inactive,inactive,inactive,inactive,23.7 µM (active) and inactive,–
CCOc1cccc(-n2cc(C(=O)N3CCN(c4cc(C(=O)O)c5ccccc5c4)CC3)nc2-c2ccc(C)cc2)c1,–,inactive,–,–,–,–,inactive,inactive,–,–
Cc1cc(O)ccc1O,–,inactive,–,inactive,–,–,inactive,–,–,–
CC(C)C(O)(c1ccc(OC(F)(F)F)cc1)c1cncnc1 (centres undefined),–,inactive,–,inactive,–,–,inactive,inactive,–,–
CC(=O)[C@H]1[C@H](C#N)C[C@H]2[C@@H]3CC=C4C[C@@H](O)CC[C@]4(C)[C@H]3CC[C@@]21C,–,inactive,–,inactive,inactive,inactive,inactive,inactive,–,–
O=C(O)CCc1nc(-c2ccccc2)c(-c2ccccc2)o1,–,inactive,inactive,inactive,inactive,inactive,inactive,inactive,–,–
CCOC(=O)/C=C/C(=O)OCC,–,–,inactive,inactive,inactive,–,inactive,inactive,inactive,–

Structure (SMILES),Potency [1],outcome [2],Potency [3],Potency [4],Potency [5],Potency [6],Potency [7],Potency [8],Potency [9],activation [9]
Cc1[nH]cnc1CN1CCc2c(c3ccccc3n2C)C1=O,–,–,–,inactive,–,–,inactive,inactive,–,–
O=C1C(=O)c2ccccc2C(O)=C1C1CCC(c2ccc(Cl)cc2)CC1 (centres undefined),–,inactive,–,2.04 µM (active),inactive,–,inactive,inactive,inactive,–
O=C1c2ccccc2C(=O)C1c1ccc(Br)cc1,–,–,inactive,inactive,inactive,inactive,inactive,inactive,inactive,–
COC(=O)CCS,–,inactive,inactive,inactive,inactive,inactive,inactive,inactive,inactive,–
CN(C(=O)CN(CCO)CC(=O)N(C)C(C)(C)Cc1ccccc1)C(C)(C)Cc1ccccc1,–,inactive,–,inactive,–,–,inactive,–,–,–
CCCCOc1ccc(OCCCN2CCOCC2)cc1,–,inactive,inactive,inactive,inactive,inactive,inactive,inactive,inactive,–
c1ccc2sc(SN(C3CCCCC3)C3CCCCC3)nc2c1,–,inactive,inactive,inactive,inactive,inactive,inactive,inactive,inactive,–
O=C(CCCN1CC=C(n2c(=O)[nH]c3ccccc32)CC1)c1ccc(F)cc1,–,inactive,inactive,inactive,inactive,–,inactive,inactive,inactive,–
C=CCc1ccccc1OCC(O)CNC(C)C (centres undefined),–,inactive,–,inactive,–,–,inactive,inactive,–,–
CCCCC(CC)CN (centres undefined),–,inactive,inactive,–,inactive,inactive,inactive,–,inactive,–
O=c1c(O)c(-c2ccc(O)cc2)oc2cc(O)cc(O)c12,–,inactive,–,inactive,–,–,inactive,–,–,–
COc1ncnc(NS(=O)(=O)c2ccc(N)cc2)c1OC,–,inactive,inactive,inactive,inactive,–,inactive,inactive,inactive,–
CN1C[C@H](C(=O)N[C@]2(C)O[C@@]3(O)[C@@H]4CCCN4C(=O)[C@H](Cc4ccccc4)N3C2=O)C[C@@H]2c3cccc4[nH]cc(c34)C[C@H]21,–,–,inactive,inactive,inactive,inactive,inactive,inactive,–,–
CCC(C)(C)OC,–,inactive,inactive,inactive,54700 nM [activator] (active),inactive,inactive,inactive,68200 nM (active),–
Clc1ccc(Nc2nnc(Cc3ccncc3)c3ccccc23)cc1,–,inactive,26.8 µM [inconclusive] (active) and inactive,inactive,inactive,21.1 µM (active) and 26.6 µM (active),inactive,5.31 µM (active) and 13.3 µM (active),inactive,–
CCCCCC[C@@H](O)C/C=C\CCCCCCCC(=O)O,–,inactive,–,inactive,–,–,inactive,inactive,–,–
C=COCC(C)C,–,inactive,inactive,inactive,inactive,–,inactive,inactive,inactive,–
C=C/C(C)=C/C/C=C(\C)CCC=C(C)C,–,inactive,inactive,inactive,inactive,inactive,inactive,inactive,inactive,–
COc1ccccc1N1CCN(CCCCNC(=O)c2ccc(-c3ccc(C(C)=O)cc3)cc2)CC1,–,inactive,inactive,inactive,inactive,–,–,inactive,inactive,–
COc1cc(C(=O)NC2CCN(C)CC2)ccc1Nc1ncc2c(n1)N(C1CCCC1)CC(F)(F)C(=O)N2C,–,–,1590 nM [inconclusive] (active),40 µM (active),inactive,250 nM (active),–,–,–,–
O=C1c2ccccc2C(=O)N1CCc1noc(-c2ccc(CN3CCCCCC3)s2)n1,–,inactive,inactive,–,inactive,–,inactive,–,–,–
OC[C@H]1O[C@@H](n2cnc3c(=S)nc[nH]c32)[C@H](O)[C@@H]1O,–,inactive,–,–,inactive,–,inactive,inactive,inactive,–
CCc1ccccc1,–,–,inactive,inactive,inactive,inactive,inactive,inactive,inactive,–
C[C@H]1c2cccc(O)c2C(O)=C2C(=O)[C@]3(O)C(O)=C(C(N)=O)C(=O)[C@@H](N(C)C)[C@@H]3[C@@H](O)[C@@H]21,–,inactive,–,inactive,inactive,inactive,inactive,inactive,inactive,–
C=C(C)[C@@H]1CCC2=CCC[C@@H](C)[C@]2(C)C1,–,inactive,inactive,inactive,inactive,–,inactive,–,–,–
CC(=O)OCC(=O)NCCCOc1cccc(CN2CCCCC2)c1,–,–,–,inactive,–,–,inactive,inactive,–,–
Cc1ccc2c(Br)cc(Br)c(O)c2n1,–,–,–,inactive,–,–,inactive,–,–,–
